Test [1] in a line: qHTS assay to test for compound auto fluorescence at 535 nm (green) in HEK293 cells (AID 720680). For orientation: qHTS replaces the single test concentration by a dilution series.
Test [2] can be described thus: qHTS assay to test for compound auto fluorescence at 460 nm (blue) in HEK293 cell free culture (AID 720681). In outline: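 Blue fluorescence (Ex 405/Em 460 nm, triamterene-equivalent) was read immediately after pin transfer of compound or DMSO into medium (DMEM, 10% FBS) without cells.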
Test [3] is described as follows: qHTS assay to test for compound auto fluorescence at 535 nm (green) in HEK293 cell free culture (AID 720682). Summed up:
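Compounds were pin-transferred into cell-free DMEM with 10% FBS, and green fluorescence was read at excitation 485 nm and emission 535 nm. Intensities were expressed as fluorescein-equivalent values.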

Test [4] can be described thus: qHTS assay to test for compound auto fluorescence at 590 nm (red) in HEK293 cell free culture (AID 720683). Summed up:
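Red-channel autofluorescence of compounds in culture medium (DMEM, 10% FBS), no cells, measured at 540/590 nm. Rose Bengal sodium is the reference fluorophore for equivalence.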

Test [5] is described as follows: qHTS assay to test for compound auto fluorescence at 590 nm (red) in HepG2 cell free culture (AID 720684). Summed up:
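Steps: dispense MEM/10% FBS medium, no cells; pin compound or DMSO vehicle; read red channel, Ex/Em 540/590 nm. Output given as Rose Bengal sodium equivalents.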

The nature of test [6]: qHTS assay to test for compound auto fluorescence at 460 nm (blue) in HepG2 cell free culture (AID 720685). In outline:
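Compound (23 nL) or DMSO pinned into cell-free MEM with 10% FBS; blue fluorescence read at 405/460 nm excitation/emission, expressed as auto-fluorescence equivalency to triamterene.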

Test [7] in a line: qHTS assay to test for compound auto fluorescence at 535 nm (green) in HepG2 cell free culture (AID 720686).
A short description of test [8]: qHTS assay to test for compound auto fluorescence at 460 nm (blue) in HepG2 cells (AID 720687). In outline: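 Blue-channel autofluorescence (Ex/Em 405/460 nm, triamterene-equivalent) was measured after 1 hr compound exposure at 37 C, 5% CO2. Cells were HepG2, plated overnight at 37 C in MEM plus 10% FBS.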
For test [9], the target named is Glucocorticoid receptor (Homo sapiens) (UniProt P04150). The test can be described thus: qHTS assay to identify small molecule agonists of the glucocorticoid receptor (GR) signaling pathway (AID 720691; active = well fitted activation curve with a large enough effect in the signal ratio in the repeat runs, not every such curve was filed as active; the % refers to the signal ratio). Summed up: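 Agonist mode in a HeLa line carrying a GRE-controlled beta-lactamase reporter. Compounds act for 18 h at 37 C before a 2 h room-temperature FRET substrate step and fluorescence reading.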
Glucocorticoid receptor (Homo sapiens), sequence (P04150 whole entry, looked up): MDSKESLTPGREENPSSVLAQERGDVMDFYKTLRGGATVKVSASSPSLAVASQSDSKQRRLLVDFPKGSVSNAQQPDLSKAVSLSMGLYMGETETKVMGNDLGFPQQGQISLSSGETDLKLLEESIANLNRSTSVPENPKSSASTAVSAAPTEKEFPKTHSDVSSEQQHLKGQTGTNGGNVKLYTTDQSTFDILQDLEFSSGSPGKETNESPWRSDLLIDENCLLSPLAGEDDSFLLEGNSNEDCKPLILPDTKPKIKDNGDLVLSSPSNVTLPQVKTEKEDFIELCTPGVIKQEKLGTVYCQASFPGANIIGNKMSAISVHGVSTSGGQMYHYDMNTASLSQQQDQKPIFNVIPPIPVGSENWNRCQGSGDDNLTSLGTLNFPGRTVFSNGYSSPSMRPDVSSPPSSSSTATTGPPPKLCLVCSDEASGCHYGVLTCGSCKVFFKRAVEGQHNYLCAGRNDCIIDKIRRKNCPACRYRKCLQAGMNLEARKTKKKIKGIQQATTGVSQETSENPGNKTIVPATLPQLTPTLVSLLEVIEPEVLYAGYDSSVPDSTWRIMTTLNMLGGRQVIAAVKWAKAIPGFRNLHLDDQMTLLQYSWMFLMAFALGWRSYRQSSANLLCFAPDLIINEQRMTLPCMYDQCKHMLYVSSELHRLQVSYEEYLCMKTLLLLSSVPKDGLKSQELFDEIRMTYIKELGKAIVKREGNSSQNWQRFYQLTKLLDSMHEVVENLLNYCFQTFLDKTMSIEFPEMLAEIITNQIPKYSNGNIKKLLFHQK

Test [10] can be described thus: qHTS assay to identify small molecule antagonists of the glucocorticoid receptor (GR) signaling pathway - cell viability counter screen (AID 720693). Note: nearly all actives have a fitted effect of over 55% in size.
The nature of test [11]: qHTS assay for identifying genotoxic compounds that show differential cytotoxicity against isogenic chicken DT40 cell lines with known DNA damage response pathways - wild type cell line (AID 743012). Note: nearly all actives have a fitted effect of over 60% in size. Note: potency is the fitted concentration of half-maximal effect. In outline:
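Cells (DT40 wild type, 300/well) are treated with DMSO-dissolved compounds after a ~0.5 h pre-incubation and kept 40 h at 37 C/5% CO2. Viability is then measured by CellTiter-Glo luminescence following 30 min at room temperature.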

Test [12] is described as follows: qHTS assay for identifying genotoxic compounds that show differential cytotoxicity against isogenic chicken DT40 cell lines with known DNA damage response pathways - Rad54/Ku70 mutant cell line (AID 743015). Note: nearly all actives have a fitted effect of over 60% in size. Note: potency is the fitted concentration of half-maximal effect.
Test [13] can be described thus: qHTS assay to identify small molecule antagonists of the androgen receptor (AR) signaling pathway - cell viability counter screen (AID 743033; note: nearly all actives have a fitted effect of over 45% in size).
Test [14] can be described thus: qHTS assay to identify small molecule antagonists of the androgen receptor (AR) signaling pathway using the MDA cell line - cell viability counter screen (AID 743041; note: nearly all actives have a fitted effect of over 45% in size). Summed up: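 Cells were plated at 3,000 per well and left 5 h. Compounds in DMSO were then pinned in, followed by R1881. After 16 h at 37C, CellTiter-Fluor fluorescence gave viability.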
Test [15] in a line: qHTS assay for identifying genotoxic compounds that show differential cytotoxicity against isogenic chicken DT40 cell lines with known DNA damage response pathways - Rev3 mutant cell line (AID 743014). Note: nearly all actives have a fitted effect of over 55% in size. Note: potency is the fitted concentration of half-maximal effect.
For test [16], the target named is Androgen receptor (Homo sapiens) (UniProt P10275). Nature of the test: qHTS assay to identify small molecule antagonists of the androgen receptor (AR) signaling pathway (AID 743035; active = well fitted inhibition curve with a large enough effect in the signal ratio in the repeat runs, not every such curve was filed as active; the % refers to the signal ratio). Summed up: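 Antagonism is scored as loss of R1881-driven beta-lactamase reporter expression in HEK293 cells carrying the reporter under a UAS element, after 16 h co-treatment at 37C and a 2 h room-temperature FRET substrate read.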
Androgen receptor (Homo sapiens), sequence (P10275 whole entry, looked up): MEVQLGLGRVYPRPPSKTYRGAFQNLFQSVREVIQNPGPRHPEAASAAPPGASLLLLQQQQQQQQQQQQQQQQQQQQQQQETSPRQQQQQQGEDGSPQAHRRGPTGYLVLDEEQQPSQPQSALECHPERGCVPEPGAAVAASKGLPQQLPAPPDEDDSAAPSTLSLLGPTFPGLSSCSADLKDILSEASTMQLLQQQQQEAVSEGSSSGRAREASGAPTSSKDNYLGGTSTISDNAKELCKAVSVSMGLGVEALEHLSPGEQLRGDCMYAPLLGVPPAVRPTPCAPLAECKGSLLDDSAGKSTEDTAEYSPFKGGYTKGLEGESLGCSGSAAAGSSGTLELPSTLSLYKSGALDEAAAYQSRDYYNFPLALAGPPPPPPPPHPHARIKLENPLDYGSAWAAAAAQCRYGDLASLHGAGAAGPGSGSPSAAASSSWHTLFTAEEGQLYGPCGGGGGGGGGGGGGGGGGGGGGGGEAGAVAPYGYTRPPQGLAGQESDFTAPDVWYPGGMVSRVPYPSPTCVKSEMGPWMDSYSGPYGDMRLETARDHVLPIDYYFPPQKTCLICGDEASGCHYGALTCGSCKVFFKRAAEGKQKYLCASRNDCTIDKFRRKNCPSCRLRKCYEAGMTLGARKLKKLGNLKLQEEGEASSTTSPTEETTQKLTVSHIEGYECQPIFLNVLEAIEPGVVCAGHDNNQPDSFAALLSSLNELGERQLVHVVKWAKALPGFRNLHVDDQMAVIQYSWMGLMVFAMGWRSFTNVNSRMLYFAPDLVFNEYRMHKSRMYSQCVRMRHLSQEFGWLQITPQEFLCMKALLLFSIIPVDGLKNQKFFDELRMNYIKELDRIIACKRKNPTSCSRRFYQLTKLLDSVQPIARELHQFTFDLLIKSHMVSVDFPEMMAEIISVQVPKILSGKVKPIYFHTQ

Test [17] has the same target. Nature of the test: qHTS assay to identify small molecule agonists of the androgen receptor (AR) signaling pathway (AID 743036; active = well fitted activation curve with a large enough effect in the signal ratio in the repeat runs, with a control signal flat, not every such curve was filed as active; the % refers to the signal ratio). Summed up: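 Activation was read as beta-lactamase FRET signal from LiveBLAzer B/G substrate, added for 2 h at room temperature. Before that, GeneBLAzer AR-UAS-bla GripTite (HEK293) cells had 16 h compound exposure at 37C.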
Test [18] has the same target. Nature of the test: qHTS assay to identify small molecule agonists of the androgen receptor (AR) signaling pathway using the MDA cell line (AID 743040; note: nearly all actives have a fitted effect of over 20% in size). Summed up: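 Cells plated, 5 h at 37C/0% CO2; compound or DMSO pinned; 16 h at 37C; ONE-Glo added; luminescence measured after 30 min at room temperature. Reporter line: MDA-kb2 with MMTV-luciferase responsive to AR and GR.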

Test [19] shares this target. The test can be described thus: qHTS assay to identify small molecule antagonists of the androgen receptor (AR) signaling pathway using the MDA cell line (AID 743042; note: nearly all actives have a fitted effect of over 55% in size). Summed up: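 Antagonist mode: compounds plus R1881 agonist added to MDA-kb2 AR-luc cells, incubated 16 h at 37C. Luciferase reporter luminescence quantified, with multiplexed CellTiter-Fluor readout for cell viability.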

“And” between values parts separate entries of the source, which are not always exact repeats. Equal entries are not always repeated. Inconclusive results are not listed. Some structures have more than one record in an assay (separate samples or runs), and their calls can disagree. The source made the active and inactive calls. Unless noted, calls come from the whole dose curve; as a rule, active = well fitted curve in the direction sought with a large enough effect in the repeat runs; inconclusive = weak or mixed curves; inactive = no such curve, though single readings can be large; an effect the other way counts as inactive or inconclusive.

As to `C=CCCCCCCCCC(=O)O`, the molecule was classed as inactive in test [1], in test [2], in [3], in [4], in test [5] and in test [6]. Also, the result in [7], in test [8], in test [9], in test [10] and in [13] was inactive. Further, the Potency entry in test [11], in [12] and in test [14] was “inactive” each time.

As for `O=C(O)c1ccccc1C(=O)O`, the result in test [1], in test [2], in test [3], in test [4], in test [5] and in test [6] was inactive. The call in test [7], in [8], in test [9], in test [10] and in test [13] was inactive. Moreover, the Potency entry in [11], in [15], in test [12] and in [14] was “inactive” throughout.

`CCCCCCC=O`: the call in [1], in test [2], in [3], in test [4], in [5] and in test [6] was inactive. Also, the molecule was called inactive in [7], in [8], in test [9], in test [10] and in [13]. Besides, the Potency result is “inactive and 48.6 µM (active)” in [11]; “inactive and 43.3 µM (active)” in test [15]; “inactive and 43.3 µM (active)” in [12]. Further, the Potency result in [14] is “inactive”.

As to `COC(=O)c1cccnc1`, the molecule was classed as inactive in test [1], in [2], in test [3], in test [4], in test [5] and in test [6]. Moreover, the result in test [7], in test [8], in test [9], in [10], in test [13] and in test [16] was inactive. Also, the call in test [19] was inactive. The Potency result in test [11], in test [12], in test [17], in test [18] and in test [14] was “inactive” throughout.

With `O=S(=O)(O)c1ccccc1`, the outcome in test [1], in test [2], in test [3], in [4], in test [5] and in [6] was inactive. In addition, the molecule was classed as inactive in [7], in test [8], in test [9], in test [10] and in test [13]. Moreover, the Potency entry in test [11], in test [15], in test [12] and in test [14] was “inactive” each time.

Consider `CC(O)CC(C)(C)O` (stereo unspecified), for which the call in test [1], in test [2], in [3], in test [4], in test [5] and in [6] was inactive. In addition, the molecule was called inactive in [7], in test [8], in [9], in [10] and in test [13]. Moreover, the Potency entry in test [11], in test [15], in [12] and in test [14] was “inactive” each time.

On to `CCOC(=O)c1ccc(N)cc1`, for which the outcome in test [1], in [2], in test [3], in test [4], in test [5] and in test [6] was inactive. Further, the call in [7], in [8], in test [9], in [10] and in test [13] was inactive. The Potency entry in test [11], in test [15] and in test [14] was “inactive” throughout. The Potency in test [12] is 7.17 µM (active) and inactive.

Take `CCCCCCCCCCO`: the molecule was called inactive in [1], in [2], in [3], in test [4], in test [5] and in [6]. Moreover, the call in test [7], in [8], in [9], in test [10] and in test [13] was inactive. For the same molecule, the Potency result in [11], in [15], in test [12] and in test [14] was “inactive” throughout.

Turning to `CCO[Si](CCCN)(OCC)OCC`, the molecule was called inactive in [1], in test [2], in test [3], in test [4], in test [5] and in test [6]. Also, the outcome in [7], in test [8], in test [9], in test [10] and in test [13] was inactive. The Potency result in [11], in [12] and in [14] was “inactive” throughout.

Values taken from PubChem BioAssay (Tox21).
